Laboratory results taken from PMC4336329 (PLoS ONE, 2015).
The campaign covered roughly 310,000 compounds. About 14,000 (4.5%) showed an effect of 50% or more. Effects have a minus sign here. What follows is part of a selection rich in strong results, with near analogues and random picks from the rest.

target: human ether-à-go-go-related gene (hERG) potassium channel (human, UniProt Q12809); assay: primary screen, population patch clamp on CHO cells stably expressing hERG; higher = less effect of the substance
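Also: peak tail current of the secondary pulse compared with the same well before compound.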

human ether-à-go-go-related gene (hERG) potassium channel, sequence (Q12809 whole entry, looked up): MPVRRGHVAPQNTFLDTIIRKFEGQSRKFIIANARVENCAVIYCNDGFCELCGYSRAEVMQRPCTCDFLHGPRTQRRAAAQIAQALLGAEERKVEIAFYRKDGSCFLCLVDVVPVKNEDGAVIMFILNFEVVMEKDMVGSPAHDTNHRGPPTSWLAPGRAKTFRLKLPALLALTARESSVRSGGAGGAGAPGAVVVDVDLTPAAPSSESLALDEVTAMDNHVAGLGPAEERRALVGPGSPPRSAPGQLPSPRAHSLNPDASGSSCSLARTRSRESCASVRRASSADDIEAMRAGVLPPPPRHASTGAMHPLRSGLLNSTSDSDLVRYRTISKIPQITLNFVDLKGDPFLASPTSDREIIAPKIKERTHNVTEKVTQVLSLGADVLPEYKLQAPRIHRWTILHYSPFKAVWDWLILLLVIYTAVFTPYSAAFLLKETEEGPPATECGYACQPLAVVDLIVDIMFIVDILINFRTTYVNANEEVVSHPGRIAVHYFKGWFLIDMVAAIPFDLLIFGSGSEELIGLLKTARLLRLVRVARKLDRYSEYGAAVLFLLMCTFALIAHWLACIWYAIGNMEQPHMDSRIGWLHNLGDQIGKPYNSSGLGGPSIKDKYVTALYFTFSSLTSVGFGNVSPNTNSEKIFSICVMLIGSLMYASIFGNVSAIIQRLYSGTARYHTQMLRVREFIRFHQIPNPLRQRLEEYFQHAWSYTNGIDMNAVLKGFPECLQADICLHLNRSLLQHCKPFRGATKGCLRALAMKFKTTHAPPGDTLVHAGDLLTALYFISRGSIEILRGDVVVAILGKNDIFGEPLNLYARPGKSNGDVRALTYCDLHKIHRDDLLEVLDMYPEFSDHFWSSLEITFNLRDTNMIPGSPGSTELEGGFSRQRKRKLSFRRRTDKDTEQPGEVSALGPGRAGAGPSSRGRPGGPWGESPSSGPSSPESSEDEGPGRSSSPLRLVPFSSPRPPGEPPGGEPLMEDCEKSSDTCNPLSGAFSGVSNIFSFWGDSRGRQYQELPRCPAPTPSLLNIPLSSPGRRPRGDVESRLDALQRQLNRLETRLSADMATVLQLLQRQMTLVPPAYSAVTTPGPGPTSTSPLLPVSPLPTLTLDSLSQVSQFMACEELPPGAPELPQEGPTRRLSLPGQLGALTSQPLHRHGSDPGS

| SMILES | hERG current change (%, negative = inhibition) at 10uM |
| --- | --- |
| CC(/C=C1\SC(=S)N(CCC(=O)Nc2cccc(C(=O)O)c2)C1=O)=C\c1ccccc1 | 10.9% |
| CCOC(=O)C1=C(N)Oc2cc(C)[nH]c(=O)c2C1c1ccncc1 (stereo not drawn) | 11.9% |
| O=C(Nc1ccc2snnc2c1)N1CCCCC1 | 11.9% |
| COc1ccc(N2CCN(CC(=O)Nc3ccccc3SC)CC2)cc1 | -5.77% |
| Cc1cccc(-n2cnc3cc(C(=O)N4CCc5ccccc54)ccc32)c1 | -61.5% |
| CCC(=O)N1CCN(c2nc3ccc(Br)cc3s2)CC1 | -44.2% |
| Cc1cc(C)cc(OCC(=O)NNC(=O)c2ccccn2)c1 | -34.6% |
| O=C(COc1ccccc1[N+](=O)[O-])N(Cc1ccco1)C1CCS(=O)(=O)C1 (stereo not drawn) | -6.3% |
| COc1ccc(/C(C)=N/Nc2ccc(F)cc2F)c(O)c1 | 6.58% |
| COc1ccccc1CNC1CCN(Cc2ccccc2)CC1 | -3.89% |
| CCC(=O)NC(NC(=S)Nc1ccc(S(N)(=O)=O)cc1)C(Cl)(Cl)Cl (stereo not drawn) | -1.3% |
| O=C(NCC(=O)N(CCc1ccccc1)C(C(=O)NC1CCCC1)c1cccnc1)c1ccco1 (stereo not drawn) | -43.8% |
| CC1CN(CCCCOc2cccc(Oc3ccccc3)c2)CC(C)O1.O=C(O)C(=O)O (stereo not drawn) | -35.9% |
| CCCCCC(=O)Nc1nnn(CCC)n1 | 4.41% |
| COc1ccc(N(CC(=O)NC(C)C)S(=O)(=O)c2ccc(NC(C)=O)cc2)cc1 | 2.29% |
| Cc1ccc(C)c(-n2cc(CN3CCN(C(=O)c4ncn[nH]4)CC3)c(-c3ccccc3)n2)c1 | -30.7% |
| Cc1ccc2c(c1)C1CN(C)CCC1N2C(=O)c1ccco1 (stereo not drawn) | -7.26% |
| CC(=O)N1CCOc2ccc(S(=O)(=O)N3CCCCC3)cc21 | 11.6% |
| COc1cccc(C(=O)Nc2cnn(C(C)C)c2)c1 | 9.94% |
| C/C=C/c1ccc(OCCCNC(C)CC)c(OC)c1.O=C(O)C(=O)O (stereo not drawn) | -14% |
| Cc1cccc(NC(=O)C(=O)C2C(=O)Nc3ccccc32)c1 (stereo not drawn) | 4.05% |

| SMILES | hERG current change (%, negative = inhibition) at 10uM |
| --- | --- |
| Cc1cccc(-c2nc(CS(=O)CC(=O)N3CC(C)CC(C)C3)c(C)o2)c1 (stereo not drawn) | -25.3% |
| Cl.O=C(CN1CCN(C2CCCCC2)CC1)Nc1cccc2ccccc12 | -31.2% |
| Cc1cccc(C(=O)NCC(=O)NC2CCN(Cc3ccccc3)CC2)c1 | -7.99% |
| O=S(=O)(c1ccccc1)c1cnn(-c2ccccc2)c1-c1ccc(F)cc1 | -0.19% |
| C=CCNC(=O)c1ccc(N(C)S(=O)(=O)c2ccc(OC)cc2)cc1 | -57.4% |
| O=C(Nc1ccccc1SCC1CSc2nc3ccccc3c(=O)n21)c1cccc(Cl)c1 (stereo not drawn) | -75.5% |
| COc1ccc(CN2CCC(C(=O)N3CCCC(C)C3)CC2)cc1OC.O=C(O)C(=O)O (stereo not drawn) | -19.2% |
| CSc1ncccc1C(=O)OCC(=O)NC(C)(C)C | 10.5% |
| CCc1ccccc1NS(=O)(=O)c1cc(C)ccc1OC | -5.89% |
| CCNS(=O)(=O)c1ccc(CCC(=O)NCc2ccc(C)cc2)cc1 | -53.1% |
| Cc1cc(N2CCCN(C)CC2)nc2cc(Cl)ccc12 | -61.7% |
| CCN(CC)CCOC(=O)c1cccc(Br)c1.Cl | -40.6% |
| COc1ccc(Cn2nnnc2CN2CCN(c3ccc(OC)cc3)CC2)cc1 | -3.66% |
| CCOc1ccc2c(c1)N(C(=O)CN1C(=O)CCC1=O)C(C)(C)C=C2C | -22.8% |
| Cc1cccc(-c2nnc(SCC#N)n2Cc2ccccc2)c1 | -66.6% |
| O=C(Oc1ccc2ccccc2c1)c1cncc(Br)c1 | -11.6% |
| CC(C)(C)[C@H]1CCC(=O)N([C@H](CSc2ccc(Br)cc2)Cc2ccccc2)CC1 | 4.84% |
| CCCC(c1nnnn1Cc1ccco1)N1CCN(c2ccccc2)CC1.Cl (stereo not drawn) | -19.6% |
| COc1cc(CNCCN2CCOCC2)ccc1OCc1ccc(Cl)cc1.Cl | -42.1% |
| CCNC(=O)CC1SC(=Nc2ccc(Cl)cc2)N(CC)C1=O (stereo not drawn) | -0.837% |
| COc1ccc(C(=O)C2CCCN(Cc3cccn3-c3ccccn3)C2)cc1F (stereo not drawn) | -78.5% |

| SMILES | hERG current change (%, negative = inhibition) at 10uM |
| --- | --- |
| Cc1ccccc1N1CCN(C2CCCN(C(=O)c3ccccn3)C2)CC1 (stereo not drawn) | -9.78% |
| COc1ccc(CCNC(=O)c2ccc(CS(=O)Cc3ccc(Cl)cc3)o2)cc1OC (stereo not drawn) | -26.7% |
| O=C(NCc1ccccc1)/C(=C/c1cccc([N+](=O)[O-])c1)NC(=O)c1ccco1 | -61.2% |
| Cc1ccc2nc(N/N=C/c3ccccc3F)nc(-c3ccccc3)c2c1 | 0.778% |
| COc1cc(CNc2ncc(-c3ccc(Br)cc3)n2C)cc(OC)c1O.O=C(O)C(=O)O | -60.5% |
| O=C(CSc1nnc(COc2cccc3cccnc23)o1)N1CCN(C(=O)c2ccco2)CC1 | 0.452% |
| CCCc1cc(=O)[nH]c(Nc2ccc(Cl)cc2)n1 | 6.28% |
| COc1ccc(CNC(=O)[C@@H](NC(=O)C2CCN(C(=O)[C@@H]3CCCN3C(=O)OC(C)(C)C)CC2)C(C)C)cc1 | -9.4% |
| COc1ccccc1NC(=O)C1=C(C)Nc2nc(CCCO)nn2C1c1ccc2c(c1)OCO2 (stereo not drawn) | 7.42% |
| Cc1ccc(NC(=O)CNC2CCCCC2)cc1Cl | 6.64% |
| Cc1c(NC(=O)C(C)OC(=O)CC2CC3CCC2C3)c(=O)n(-c2ccccc2)n1C (stereo not drawn) | -9.36% |
| COc1cccc(CC(=O)N2CCC(n3nccc3NC(=O)C3CC3)CC2)c1 | 32% |
| CCCN1C(=O)c2ccccc2NC1c1ccc(Br)cc1 (stereo not drawn) | -18.1% |
| CC(C)Oc1cccc(C(=O)C2CCCN(Cc3ccc4nonc4c3)C2)c1 (stereo not drawn) | -1.53% |
| COc1ccc(/C=N/NC(=O)c2ccncc2)cc1Cn1nc([N+](=O)[O-])c(Br)c1C | -49.4% |
| CCCCCOc1ccc(CSC(=N)N)cc1[N+](=O)[O-].Cl | -56.7% |
| N#Cc1c(Nc2ccccc2)sc(C(=O)c2ccccc2)c1N | -7.02% |
| O=C(O)C(=O)O.OCCNCCCCOc1ccc(OCc2ccccc2)cc1 | -32.1% |
| O=C(CSc1nnc2ccccn12)NCc1ccco1 | 22.3% |
| Cc1cc(N2CCN(c3cccc(C(F)(F)F)c3)CC2)n2ncnc2n1 | -37% |
| Cc1[nH]c2ccccc2c1/C=N/Nc1ccc([N+](=O)[O-])cc1 | 3.95% |

| SMILES | hERG current change (%, negative = inhibition) at 10uM |
| --- | --- |
| Cc1ccc(N/C=C(\C#N)S(=O)(=O)c2ccccc2)cc1 | 14.3% |
| COc1ccc(Cn2nnc3c(=O)[nH]c(C(=O)NCCc4ccc(F)cc4)nc32)cc1OC | 7.28% |
| CCOC(=O)c1sc(NC(=O)CCN2CCOCC2)c(C(=O)OCC)c1C | -2.58% |
| CCOP(=O)(OCC)C(NC(=O)c1ccc(OC)c(OC)c1)c1ccccc1 (stereo not drawn) | 9.71% |
| COc1ccc(CCn2c(=O)[nH]c3cc(C(=O)NCCCN4CCOCC4)ccc3c2=O)cc1OC | 28.6% |
| COc1ccc(C2=NN(C(=O)CCC(=O)O)C(c3ccc(Br)cc3)C2)cc1 (stereo not drawn) | 29.9% |
| Cc1ccc(NCC(=O)N/N=C/c2c[nH]c3ccccc23)cc1 | 11.4% |
| Cc1ccc(S(=O)(=O)c2c(N)n(CCCO)c3nc4ccccc4nc23)cc1 | -21.4% |
| Cc1nn(C)c(C)c1S(=O)(=O)N(CC(=O)NCCCN1CC(C)CC(C)C1)c1ccc(C(C)C)cc1 (stereo not drawn) | -66.4% |
| COc1ccccc1N1CCN(C(=O)CCc2ccccc2)CC1 | -11.4% |
| OCC1(Cc2ccccc2)CCN(Cc2ccc(-c3ccco3)cc2)CC1 | -66.6% |
| CCC1CCCCN1C(=O)CSc1nc(N)c(NC(=O)c2ccc(OC)c(OC)c2)c(=O)[nH]1 (stereo not drawn) | 4.63% |
| CCOc1ccc2nc(NC(=O)Nc3cccs3)sc2c1 | 18% |
| Cc1cccc(C(=O)N(C)c2nnc(-c3ccncc3)s2)c1 | 1.3% |
| CC(C)Nc1oc(-c2cccc3ccccc23)nc1C#N | 2.18% |
| OCCNc1c2ccccc2nc2c(F)c(F)c(F)c(F)c12 | 14.6% |
| Cc1cc(C)cc(NC(=S)NC2CC3CCCC(C2)N3C2CCCC2)c1 (stereo not drawn) | -77.5% |
| CC(C)[C@H](NC(=O)OC(C)(C)C)C(=O)N1CCC(C(=O)N[C@@H](C)C(=O)Nc2ccc(F)cc2)CC1 | 10.7% |
| O=C(O)/C=C/c1cnc2ccccc2n1 | 16.6% |
| CCN(CC)CCN1C(=O)c2ccccc2NC1c1ccc(N(C)C)cc1 (stereo not drawn) | -46.6% |
| CC1(C)CC(N2CCCCC2)=CC(=[N+]2CCCCC2)C1.[I-] | 8.09% |
